# Active and inactive are the calls of the source. A call without a number means that no potency is given here. The call rests on the fitted dose curve.
# Biological target: Acetylcholinesterase (Homo sapiens) (UniProt P22303)
# Experiment: Acetylcholinesterase (AChE) small molecule antagonists: enzyme-based qHTS assay with human liver microsomes (AID 1347399); further: nearly all actives have a fitted effect of over 60% in size
# Settings: Potency: qHTS inhibition; outcome: qHTS inhibition; series mostly up to 115 µM
# Summary of the method: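 Recombinant human AChE (50 mU/mL in the enzyme mix) and human liver microsomes (0.25 mg/mL final) were preincubated with compound and NADPH (0.25 mg/mL final) for 30 min at 37 C. Acetylthiocholine/DTNB was then added; thiocholine was read colorimetrically after 10 min at room temperature.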
# Chain of Acetylcholinesterase (Homo sapiens) (P22303 whole entry, looked up): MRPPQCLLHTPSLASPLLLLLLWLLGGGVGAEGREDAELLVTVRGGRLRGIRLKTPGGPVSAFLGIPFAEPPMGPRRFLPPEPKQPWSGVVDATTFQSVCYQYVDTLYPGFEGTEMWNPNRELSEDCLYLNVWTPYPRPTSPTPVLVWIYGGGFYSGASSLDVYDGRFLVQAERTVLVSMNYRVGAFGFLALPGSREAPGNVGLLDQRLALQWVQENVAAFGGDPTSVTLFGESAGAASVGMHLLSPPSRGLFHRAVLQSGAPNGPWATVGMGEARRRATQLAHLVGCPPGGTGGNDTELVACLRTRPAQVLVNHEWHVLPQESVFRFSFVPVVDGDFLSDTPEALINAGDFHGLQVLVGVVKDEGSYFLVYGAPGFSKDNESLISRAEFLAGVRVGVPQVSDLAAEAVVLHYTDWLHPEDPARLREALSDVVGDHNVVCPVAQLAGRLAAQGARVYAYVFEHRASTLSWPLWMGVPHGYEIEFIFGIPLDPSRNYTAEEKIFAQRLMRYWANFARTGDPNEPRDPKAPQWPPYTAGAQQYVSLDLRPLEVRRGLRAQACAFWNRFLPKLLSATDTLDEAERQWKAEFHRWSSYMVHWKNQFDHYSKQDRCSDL
Compound,Potency,outcome,"activity change, negative = inhibition"
O=C(O)c1ccc(C(=O)O)c(C(=O)O)c1,inactive,–,–
NC(CO)(CO)CO,–,inactive,–
CCCC(C)=O,inactive,–,–
COc1ccc(C)cc1[N+](=O)[O-],inactive,–,–
FC(F)(F)c1cccc(Cl)c1,inactive,–,–
COc1ccc(Cl)cc1C(=O)NCCc1ccc(S(=O)(=O)NC(=O)NC2CCCCC2)cc1,inactive,–,–
COC1CCC=CO1 (stereo not given),inactive,–,–
CCCCN(CCO)CCCC,inactive,–,–
CC(=O)Nc1c(I)c(NC(C)=O)c(I)c(C(=O)O)c1I,inactive,–,–
C/C=C(\C)C(=O)OCc1ccccc1,inactive,–,–
O=C(O)c1cc(Cl)cc(Cl)c1,inactive,–,–
CC(C)c1cccc(C(C)C)c1,inactive,–,–
O=C1CCCCCCCCCCOCCCCO1,inactive,–,–
CCC(C)(C)c1cc(O)c(C(C)(C)CC)cc1O,inactive,–,–
CN(C)c1ccc(C2(c3ccc(N(C)C)cc3)OC(=O)c3cc(N(C)C)ccc32)cc1,inactive,–,–
O=C1CCC(C2CCCCC2)CC1,inactive,–,–
C/C=C1/CC2C=CC1C2 (stereo not given),inactive,–,–
COc1ccc(OC(F)(F)F)cc1CN[C@H]1CCCN[C@H]1c1ccccc1,inactive,–,–
O=C(O)C[C@H](O)C[C@H](O)/C=C/c1c(C2CC2)nc2ccccc2c1-c1ccc(F)cc1,–,–,-1.12% [at 23.6 µM] (inactive)
O=C1CCCC(=O)O1,inactive,–,–

Compound,Potency,outcome,"activity change, negative = inhibition"
C=CCOCC(CC)(CO)COCC=C,inactive,–,–
C=C1C(=C/C=C2\CCC[C@]3(C)[C@@H]([C@H](C)/C=C/[C@@H](O)C4CC4)CC[C@@H]23)C[C@@H](O)C[C@@H]1O,inactive,–,–
Cc1cc(Nc2ccc(O)cc2)ccc1N,inactive,–,–
O=C1c2ccccc2C(=O)C1c1ccccc1,inactive,–,–
[O-][n+]1ccccc1SSc1cccc[n+]1[O-],–,–,-15.2% [at 23.6 µM] (inactive)
CO[Si](CCCNCCN)(OC)OC,inactive,–,–
Cc1nc(C2CCCCC2)c(-c2ccc(S(N)(=O)=O)c(F)c2)o1,inactive,–,–
CC(=O)OC[C@H]1O[C@@H](n2ncc(=O)[nH]c2=O)[C@H](OC(C)=O)[C@@H]1OC(C)=O,inactive,–,–
Cc1nc2ccc(Cl)cc2[nH]1,inactive,–,–
CCCC(=O)C(C)=O,inactive,–,–
C=CC(=O)OCCOC(=O)CCC(=O)O,inactive,–,–
CC(C)(C)c1ccc(S)cc1,inactive,–,–
COCCc1ccc(OCC2CO2)cc1 (stereo not given),inactive,–,–
O=C1OC(=O)c2cccc3cccc1c23,inactive,–,–
c1ccc2sc(SSc3nc4ccccc4s3)nc2c1,–,–,-1.01% [at 23.6 µM] (inactive)
C#CCN(C)Cc1ccccc1,inactive,–,–
CC(C)(CO)[C@@H](O)C(=O)NCCCO,inactive,–,–
Cc1oc(=O)oc1CN1CCN(c2cc3c(cc2F)c(=O)c(C(=O)O)c2n3C(C)S2)CC1 (stereo not given),inactive,–,–
C=Cc1ccc(O)c(OC)c1,inactive,–,–
CC(C)(C)C(=O)OCOC(=O)[C@@H]1N2C(=O)[C@@H](NC(=O)[C@H](N)c3ccccc3)[C@H]2SC1(C)C,inactive,–,–

# — PubChem BioAssay (Tox21)
